The values below come from PubChem BioAssay AID1508600 (Functional Genomics Laboratory (NCATS/FGL), 2020).

Hit rate of the full screen: of about 53,000 sequences, about 3,700 (7%) were called active. This is one part of a sample in which actives are shown more often than they occur.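 How the source made its calls: active means gene knockdowns whose robust z-score for IL-1 alpha signal is at least 2 or at most -2, so actives lie on both sides; inactive means the rest.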

This test is described as follows: Components of the Cytosolic LPS Sensing Pathway: Gene Identification via Genome-wide siRNA Screen.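 Further: robust z of the log signal after scaling to non-targeting control siRNA wells of the plate.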 The settings on record: RAW264.7 macrophages, IL-1a HTRF, actives lie on both sides, screened at 100 nM (by protocol), cells primed 5 h with Pam3CSK4 first. The essentials: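 RAW264.7; siRNA 100 nM final, RNAiMAX, 48h 37 degrees C; Pam3CSK4 5 h; LipidA + TransIT-TKO 24 h; IL-1a HTRF; CellTiter-Glo viability; robust z vs negative-control median.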
As for GGGACUUAGAAACAAUCCATT against Hsd3b4, the z-score is 1.77 (inactive).

As for GCCAGUGUGACAUUUGGUATT against Eed, the z-score was 0.651 (inactive). GGAGCGAGUAGACAUUCUGTT against Rdh13: the z-score was 1.72 (inactive).

On to GGAUGUCUUUGUUCACCAGTT against Ybx2, for which the z-score was -0.267 (inactive).

In the case of GGCUGUGUUGUCGAUUUCCTT against Nkain3, the z-score is 0.351 (inactive). As to GCCAGCAACCCUCUUCGUUTT against Foxo6, the z-score was 0.142 (inactive). Turning to GGGACAGAUACUAAACUCUTT against Wfdc2, the z-score was 3.49 (active). Consider GGUUCUGUAAAUUCAACUATT against Zfp593, for which the z-score was 0.706 (inactive). CCGCUUUCGGCAAGUAUGGTT against Rbmxl2: the z-score is 1.64 (inactive). As to CCUACGCCAAGCAGUAUGATT against Mcm3, the z-score was 0.286 (inactive).

As for GGACAAGCAAGGUCAAUCATT against Taar1, the z-score was -1.11 (inactive). On to GGUUUUCCUGUUCAAUUCUTT against Olfr586, for which the z-score was 2.4 (active). Then GGAUGUGAAAUUCAAGCUUTT against Dhx34, with -0.457 (inactive); and GGAAGUCACCAUCAACCAGTT against Krt4, with 0.168 (inactive); and GCCAUUAAGGAAAUGUUCUTT against Olfr426, with -0.969 (inactive). For GCCUGCAUUGCAAAUGAAATT against Krtap13-1, the z-score is -0.257 (inactive). As to GGGACUAGACUUCUUCGGATT against Ddx52, the z-score was 0.186 (inactive). As for GGCUGAAGAGGAUCGGUACTT against Atpif1, the z-score is 2.08 (active). On to GGAUUGAAGCAGGCAGCUUTT against Purb, for which the z-score was -0.787 (inactive). In the case of GCUGACCUUCAUUCAUAUATT against Vmn1r27, the z-score is -2.06 (active).

For GGGCAAUGUGUUUAUGUAUTT against Tmem30a, the z-score is -0.264 (inactive). As for GGAGCGAUCUGAAAAUUUGTT against Rasip1, the z-score is -0.365 (inactive).

In the case of GGUCAUUCUUAAUUGUUCATT against Kpna6, the z-score was 0.939 (inactive). Consider CGAUUGCUCUUAACCCUUGTT against Zfp597, for which the z-score is -0.233 (inactive). As for GCUUUAGAUACGUGAUUAGTT against Desi2, the z-score is -0.125 (inactive). For the sequence CGGCGGUUUAAUGAAAAUATT against Cbfa2t2, the z-score is -2.58 (active). On to GGGCAAAAUAUAGCAAUGATT against Vmn1r233, for which the z-score was -2.11 (active). Then GAUCUGGCUGCUUCUUACCTT against Porcn, with -0.623 (inactive); and GGAGGAAGCUCAUCUAUGATT against Rpl7, with 0.964 (inactive). Turning to GGAUGUCUACUGGAAUGUUTT against Pigv, the z-score is -1.16 (inactive).

For GGUUUUGGUUUUGUGGAAUTT against Srsf5, the z-score was 1.45 (inactive). In the case of GCGUAGACUUGAGGACUUATT against Uimc1, the z-score is -0.705 (inactive). For GCGAGUGCUUGGCUAUUAUTT against Ckap2, the z-score was -0.234 (inactive). For the sequence GGUGUUCAAAAAGUUUAACTT against Zswim1, the z-score was 1.02 (inactive). For the sequence GAUCAAAGCGGCGUACUACTT against Dnajc30, the z-score is 0.738 (inactive). For GGAGAUGAAGAAGAUAUUGTT against Smoc2 the value was -0.764 (inactive). In the case of GGAGAAAUGAAGAUUGUGGTT against Tmem218, the z-score was -2.31 (active). For GGCAACUGCCUUUACCAUATT against Tceanc2 the value was 1.67 (inactive); for GGCCAGACACAGGUAGACATT against B9d2, -1.85 (inactive); for CCUGAACGACAGAUUGGCATT against Krt20, -0.697 (inactive).

Turning to GGAAGGAUAUGAGAAUUUCTT against Nt5c3, the z-score was 2.51 (active). As to GGAACUGGCCAAGUUUAAATT against Ing3, the z-score was 0.653 (inactive). In the case of GGACUUGACCCUGUCUUUGTT against Ostm1, the z-score is 0.871 (inactive). On to CCUGAUCUCAGCCUAUACUTT against Rapgef6, for which the z-score is -2.26 (active). Then GGUCCAAGAGGAAAGACAATT against Adarb2, with 0.67 (inactive); and GGGAAACAAAAAAGAUUUCTT against Ptpn13, with 0.619 (inactive). For CCAUAAAAACCAGAGAAAUTT against Plekhf2 the value was -0.778 (inactive); for GGGUUGUAUGGCUCAAAUATT against Olfr728, 0.734 (inactive). As for GCGACAACUUAAAGACCGGTT against Cand2, the z-score is 0.0878 (inactive).

On to GGCGAUUCUGGCUCUCUUUTT against Commd9, for which the z-score is 1.28 (inactive). Then CCCUUACAUCCAUCAACUATT against Dcbld2, with -1.04 (inactive). For GAGCUUCUAAUUCACCCUATT against Abcc6, the z-score was 0.181 (inactive). Turning to GGUGUUAUCAGAAUUCAGATT against Cars, the z-score is 2.6 (active). With GGGAUCUUACAUGCCACCATT against Olfr1231, the z-score is -0.000779 (inactive). Then CCCAUGCUUGGAAUAAUUATT against Man1a, with 0.00246 (inactive); and GGUUUUACUGUAGACCUUUTT against Hnrnpa1, with 0.542 (inactive); and GGACCAGGAUAGGACCAAUTT against Avpr2, with 2.33 (active). Take GGGUUUCACAGGCAAACAGTT against Suclg1: the z-score was -0.904 (inactive). GGAUUUAGCCAUGGAUUUCTT against Zfp473: the z-score is -1.17 (inactive). For the sequence GGUGCUUUCUGGAUGAAGATT against Akirin1, the z-score is -0.282 (inactive).

Take GGUCGAUUUGUCCUUGUGCTT against Rassf7: the z-score was -2.04 (active). Then GGACCGUCUGUCCUUUGUCTT against Nectin2, with 0.618 (inactive). On to CUGUAAGGCGGAUAAGACCTT against Pantr1, for which the z-score was -1.42 (inactive). In the case of GAUCCGUUGGGAAAAGAACTT against Ssbp4, the z-score is -0.881 (inactive).

As for GGUUGAAAAUGGAAGAGUATT against Mbnl2, the z-score was -2.27 (active).

On to GGCCAUGCCUUUGUAUGCUTT against Tbc1d25, for which the z-score is -0.155 (inactive). Then CGGACACAUUGACUGAAUATT against Adgrl1, with -1.45 (inactive); and GGCUGAAGACACUGAACACTT against Olfr643, with -2.51 (active).

GGUGGAUGAUAAUGUUCUUTT against Gcnt3: the z-score is 0.911 (inactive).

With GGAGUCUUGCUCUAUAUAATT against Arpc5, the z-score is 1.26 (inactive). As for CGGAUUCGGGAAUUCUAUCTT against Pcgf1, the z-score was 0.143 (inactive).

Take GGAUUCUCACCAAAUACUUTT against Oprd1: the z-score is 0.305 (inactive). Turning to GCCUCCAUUAUUUGUUCUGTT against Olfr1058, the z-score is -0.177 (inactive). On to CGGUUCUUUUACCAAGAUCTT against Jak3, for which the z-score is -0.781 (inactive). Regarding UCUCCUUCAUUCCAUGUAUTT against Olfr441, the z-score is -2.18 (active).

For the sequence GCAUGGAGAUUCUGUGCGGTT against Trim45, the z-score is -1.13 (inactive). On to CGGGCUGCUACGAAAAAGUTT against Tspan9, for which the z-score is 0.152 (inactive). As for GGAGAUUGGCUUCCAGAAATT against Slc38a7, the z-score is 0.494 (inactive). Then GGAAGAAGACAUGCUCACUTT against Pcdhb8, with 1.07 (inactive).

As for GGAUCAUUUGAAAUUGCUGTT against Dmac2l, the z-score was 2.88 (active). With GGAACUUUCCUUUUUUGUCTT against Serpinb5, the z-score was 0.889 (inactive). Consider GGUGUUUCAUAAGAAGGAATT against 1700010H22Rik, for which the z-score is -1.01 (inactive). On to GGCACUUGAAUUUCUAAGUTT against Cbx5, for which the z-score was 0.0672 (inactive).

GGACCAAUUGGAUCCUUUUTT against Olfr1340: the z-score was -1.6 (inactive).

As for GGCAGAUUGUGAAAAAACUTT against Slc9a6, the z-score is -0.503 (inactive). For CCACAGAAUAAGACAAUAUTT against Fbxo34, the z-score was -3.03 (active). Turning to GCUUACCCUGACUCCAAUUTT against Dhx33, the z-score was -1.76 (inactive).

In the case of GGAUUCACAUUUCUAAAGCTT against Adcy8, the z-score is 1.31 (inactive).

As to GGCCGAAGCAUCUUCAAGATT against Wdr24, the z-score is 1.88 (inactive).

As for GGGAAAAUAUCAGCUCAAUTT against D930048N14Rik, the z-score was -2.63 (active).

Regarding CCUUUAGAGGAAUUCACUUTT against Npas2, the z-score was -0.576 (inactive).

Consider GCUAGAUCUUUCAUCCAACTT against Lrtm1, for which the z-score was 1.2 (inactive). For the sequence GGUCCUAGGUACAAUCACUTT against Slfn10-ps, the z-score was -2.58 (active). As for GGAAUCUUUAUCCACAUUCTT against Chst15, the z-score is 0.943 (inactive).

CCUCUUGGUUAAAUAAUGUTT against Rnf103: the z-score was -1.9 (inactive). Turning to GGUAUAUAGGGCUGUGGCUTT against Pigs, the z-score was -0.822 (inactive). In the case of GGCAAGAGUGAAUUUAAGATT against Nt5e, the z-score is -0.292 (inactive). UAGGAACGCACCCAUACAATT against Fam89b: the z-score was 0.555 (inactive). On to GGGUUCUAGGUUGUUUAUGTT against C2cd4c, for which the z-score is -1.74 (inactive). Then CGUAAGUCAGUGAUGCUAUTT against Srp19, with 1.38 (inactive); and CCGGGAAAGAACUCCUAAGTT against Wnt8b, with 0.0331 (inactive). As to GCCAAUGAACCGAUCUCUGTT against Ep400, the z-score was -2.13 (active). Turning to GGAAGAUGUAUUCUUCUCCTT against Gemin4, the z-score is 0.499 (inactive). For GCAAAACUUCGGAUAGUCATT against Gak, the z-score was 0.382 (inactive). With CGAUCAAAAAAAUCGUGUGTT against Cfap97, the z-score is 0.587 (inactive). GGACUUGAAGAACUGUUAUTT against Hspa13: the z-score is -0.0642 (inactive).

For the sequence GGGAAGGAGAGUAUUCCAATT against Mrpl14, the z-score was 3.44 (active). For GCACCUGGGCCUUUGAAUATT against Hes2, the z-score was -0.754 (inactive).
